# Measured values taken from PubChem BioAssay AID1159580 (chemical genetic matrix, 2015).
# In all, about 5,500 compounds went through this assay and about 2,000 (36%) were called active. Not shown: some 18% with an inconclusive outcome. The list shows a part of the results. A number with no mark means an inactive call. Rule as the data show it: active = normalized growth mostly below about 0.91 (no sharp cut-off); inconclusive = no clear call, values can overlap the other calls; inactive = mostly above about 0.92.
# Test: chemical genetic growth profiling, strain panel (AID 1159580);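 also: tested at 20 µM; growth read once vehicle control cultures reached saturation at 30 °C; 1 = growth at the plate median or of vehicle wells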
# Conditions: growth OD
# [1] = S. cerevisiae deletion strains, locus YAL013W, strain DEP1, stronger effect = lower value
# [2] = S. cerevisiae deletion strains, locus YBR229C, strain ROT2, stronger effect = lower value
# [3] = S. cerevisiae deletion strains, locus YCL061C, strain MRC1, stronger effect = lower value
# [4] = S. cerevisiae deletion strains, locus YDL101C, strain DUN1, stronger effect = lower value
# [5] = S. cerevisiae deletion strains, locus YDR150W, strain NUM1, stronger effect = lower value
# [6] = S. cerevisiae deletion strains, locus YEL061C, strain CIN8, stronger effect = lower value
# [7] = S. cerevisiae deletion strains, locus YGR078C, strain PAC10, stronger effect = lower value
# [8] = S. cerevisiae deletion strains, locus YHR030C, strain SLT2, stronger effect = lower value
# [9] = S. cerevisiae deletion strains, locus YHR087W, strain rtc3, stronger effect = lower value
# [10] = S. cerevisiae deletion strains, locus YJR043C, strain POL32, stronger effect = lower value
# [11] = S. cerevisiae deletion strains, locus YJR075W, strain HOC1, stronger effect = lower value
# [12] = S. cerevisiae deletion strains, locus YLR039C, strain RIC1, stronger effect = lower value
# [13] = S. cerevisiae deletion strains, locus YLR058C, strain SHM2 (second series), stronger effect = lower value
# [14] = S. cerevisiae deletion strains, locus YLR085C, strain ARP6, stronger effect = lower value
# [15] = S. cerevisiae deletion strains, locus YLR262C, strain YPT6, stronger effect = lower value
# [16] = S. cerevisiae deletion strains, locus YML094W, strain GIM5, stronger effect = lower value
# [17] = S. cerevisiae deletion strains, locus YMR219W, strain ESC1, stronger effect = lower value
# [18] = S. cerevisiae deletion strains, locus YMR263W, strain SAP30, stronger effect = lower value
# [19] = S. cerevisiae deletion strains, locus YNL153C, strain GIM3, stronger effect = lower value
# [20] = S. cerevisiae deletion strains, locus YNL298W, strain CLA4 (second series), stronger effect = lower value
# [21] = S. cerevisiae deletion strains, locus YNL322C, strain KRE1, stronger effect = lower value
# [22] = S. cerevisiae deletion strains, locus YNR030W, strain Alg12, stronger effect = lower value
# [23] = S. cerevisiae deletion strains, locus YOL006C, strain TOP1, stronger effect = lower value
# [24] = S. cerevisiae deletion strains, locus YPL055C, strain LGE1, stronger effect = lower value
# [25] = S. cerevisiae deletion strains, locus YPL241C, strain CIN2, stronger effect = lower value
# [26] = S. cerevisiae deletion strains, locus YPR135W, strain CTF4, stronger effect = lower value
# [27] = S. cerevisiae strains, strain wild type, stronger effect = lower value
compound,measurement,setting,value
CSc1cccc(NC(=S)N=CN(C)C)c1,normalized growth,[1],0.977
same,normalized growth,[2],1.01
same,normalized growth,[3],0.954
same,normalized growth,[4],0.944
same,normalized growth,[5],0.974
same,normalized growth,[6],0.997
same,normalized growth,[7],0.977
same,normalized growth,[8],0.882
same,normalized growth,[9],1.12 [resistant] (active)
same,normalized growth,"S. cerevisiae deletion strains, locus YJL187C, strain SWE1, stronger effect = lower value",0.988
same,normalized growth,[10],0.961
same,normalized growth,[11],1.05
same,normalized growth,[12],0.73 (active)
same,normalized growth,[13],1.03
same,normalized growth,[14],0.618 (active)
same,normalized growth,[15],0.932
same,normalized growth,[16],0.96
same,normalized growth,[17],1
same,normalized growth,[18],0.983
same,normalized growth,"S. cerevisiae deletion strains, locus YNL128W, strain TEP1, stronger effect = lower value",0.962
same,normalized growth,[19],0.963
same,normalized growth,[20],0.798 (active)
same,normalized growth,[21],1
same,normalized growth,[22],0.958
same,normalized growth,[23],0.393 (active)
same,normalized growth,[24],1.02
same,normalized growth,[25],0.898
same,normalized growth,[26],0.787
same,normalized growth,[27],0.933
Cc1cc(Oc2ccc(C(F)(F)F)cc2NS(C)(=O)=O)cc(C)c1Cl,normalized growth,"S. cerevisiae deletion strains, locus YAR019C, strain CDC15, stronger effect = lower value",0.992
same,normalized growth,"S. cerevisiae deletion strains, locus YBL105C, strain PKC1, stronger effect = lower value",0.988
same,normalized growth,"S. cerevisiae deletion strains, locus YBR135W, strain CKS1, stronger effect = lower value",0.995
same,normalized growth,"S. cerevisiae deletion strains, locus YBR136W, strain MEC1, stronger effect = lower value",0.991
same,normalized growth,"S. cerevisiae deletion strains, locus YBR160W, strain CDC28, stronger effect = lower value",0.988
same,normalized growth,"S. cerevisiae deletion strains, locus YDL017W, strain CDC7, stronger effect = lower value",0.982
same,normalized growth,"S. cerevisiae deletion strains, locus YDL028C, strain MPS1, stronger effect = lower value",0.998
same,normalized growth,[4],0.979
same,normalized growth,"S. cerevisiae deletion strains, locus YDL108W, strain KIN28, stronger effect = lower value",0.995
same,normalized growth,"S. cerevisiae deletion strains, locus YDL132W, strain cdc53, stronger effect = lower value",0.989
same,normalized growth,"S. cerevisiae deletion strains, locus YDL214C, strain PRR2, stronger effect = lower value",0.961
same,normalized growth,"S. cerevisiae deletion strains, locus YDR052C, strain DBF4, stronger effect = lower value",0.996
same,normalized growth,"S. cerevisiae deletion strains, locus YDR054C, strain cdc34, stronger effect = lower value",0.995
same,normalized growth,"S. cerevisiae deletion strains, locus YDR226W, strain ADK1, stronger effect = lower value",0.979
same,normalized growth,"S. cerevisiae deletion strains, locus YDR477W, strain SNF1, stronger effect = lower value",0.978
same,normalized growth,"S. cerevisiae deletion strains, locus YER123W, strain YCK3, stronger effect = lower value",0.95
same,normalized growth,"S. cerevisiae deletion strains, locus YER133W, strain GLC7, stronger effect = lower value",0.974
same,normalized growth,"S. cerevisiae deletion strains, locus YFL009W, strain cdc4, stronger effect = lower value",0.995
same,normalized growth,"S. cerevisiae deletion strains, locus YFL029C, strain CAK1, stronger effect = lower value",0.981
same,normalized growth,"S. cerevisiae deletion strains, locus YFR003C, strain YPI1, stronger effect = lower value",0.986
same,normalized growth,"S. cerevisiae deletion strains, locus YFR019W, strain FAB1, stronger effect = lower value",0.984
same,normalized growth,"S. cerevisiae deletion strains, locus YFR028C, strain CDC14, stronger effect = lower value",0.995
same,normalized growth,"S. cerevisiae deletion strains, locus YGR040W, strain KSS1, stronger effect = lower value",0.985
same,normalized growth,"S. cerevisiae deletion strains, locus YGR052W, strain FMP48, stronger effect = lower value",0.986
same,normalized growth,"S. cerevisiae deletion strains, locus YGR092W, strain DBF2, stronger effect = lower value",0.889
same,normalized growth,[8],0.802 (active)
same,normalized growth,"S. cerevisiae deletion strains, locus YHR079C, strain IRE1, stronger effect = lower value",0.873
same,normalized growth,"S. cerevisiae deletion strains, locus YHR082C, strain KSP1, stronger effect = lower value",1.03
same,normalized growth,"S. cerevisiae deletion strains, locus YHR205W, strain SCH9, stronger effect = lower value",0.902
same,normalized growth,"S. cerevisiae deletion strains, locus YIL147C, strain SLN1, stronger effect = lower value",0.993
same,normalized growth,"S. cerevisiae deletion strains, locus YJL095W, strain BCK1, stronger effect = lower value",0.891
same,normalized growth,"S. cerevisiae deletion strains, locus YJL128C, strain PBS2, stronger effect = lower value",0.947
same,normalized growth,"S. cerevisiae deletion strains, locus YJL157C, strain FAR1, stronger effect = lower value",0.963
same,normalized growth,"S. cerevisiae deletion strains, locus YJR016C, strain ILV3, stronger effect = lower value",0.986
same,normalized growth,"S. cerevisiae deletion strains, locus YJR066W, strain TOR1 (second series), stronger effect = lower value",0.928
same,normalized growth,"S. cerevisiae deletion strains, locus YJR066W, strain TOR1, stronger effect = lower value",1.01
same,normalized growth,"S. cerevisiae deletion strains, locus YKL048C, strain ELM1, stronger effect = lower value",0.985
same,normalized growth,"S. cerevisiae deletion strains, locus YKL067W, strain YNK1, stronger effect = lower value",0.957
same,normalized growth,"S. cerevisiae deletion strains, locus YKL101W, strain HSL1, stronger effect = lower value",0.961
same,normalized growth,"S. cerevisiae deletion strains, locus YKL193C, strain SDS22, stronger effect = lower value",0.989
same,normalized growth,"S. cerevisiae deletion strains, locus YKL203C, strain TOR2, stronger effect = lower value",1.02
same,normalized growth,"S. cerevisiae deletion strains, locus YLR113W, strain HOG1, stronger effect = lower value",0.75 (active)
same,normalized growth,"S. cerevisiae deletion strains, locus YLR133W, strain CKI1, stronger effect = lower value",0.96
same,normalized growth,"S. cerevisiae deletion strains, locus YLR403W, strain SFP1, stronger effect = lower value",0.939
same,normalized growth,"S. cerevisiae deletion strains, locus YML070W, strain DAK1, stronger effect = lower value",0.931
same,normalized growth,"S. cerevisiae deletion strains, locus YMR001C, strain CDC5, stronger effect = lower value",0.989
same,normalized growth,"S. cerevisiae deletion strains, locus YMR205C, strain PFK2 (second series), stronger effect = lower value",0.972
same,normalized growth,"S. cerevisiae deletion strains, locus YMR277W, strain FCP1, stronger effect = lower value",0.991
same,normalized growth,"S. cerevisiae deletion strains, locus YNL006W, strain LST8, stronger effect = lower value",0.983
same,normalized growth,"S. cerevisiae deletion strains, locus YNL020C, strain ARK1, stronger effect = lower value",0.914
same,normalized growth,"S. cerevisiae deletion strains, locus YNL161W, strain CBK1, stronger effect = lower value",0.985
same,normalized growth,"S. cerevisiae deletion strains, locus YNL183C, strain NPR1, stronger effect = lower value",0.981
same,normalized growth,"S. cerevisiae deletion strains, locus YNL207W, strain RIO2, stronger effect = lower value",0.987
same,normalized growth,"S. cerevisiae deletion strains, locus YNL222W, strain SSU72, stronger effect = lower value",0.996
same,normalized growth,"S. cerevisiae deletion strains, locus YNL307C, strain MCK1 (second series), stronger effect = lower value",0.939
same,normalized growth,"S. cerevisiae deletion strains, locus YOL078W, strain AVO1, stronger effect = lower value",0.995
same,normalized growth,"S. cerevisiae deletion strains, locus YOL136C, strain PFK27, stronger effect = lower value",0.939
same,normalized growth,"S. cerevisiae deletion strains, locus YOR061W, strain CKA2, stronger effect = lower value",0.923
same,normalized growth,"S. cerevisiae deletion strains, locus YOR119C, strain RIO1, stronger effect = lower value",1.04
same,normalized growth,"S. cerevisiae deletion strains, locus YOR231W, strain MKK1, stronger effect = lower value",0.902
same,normalized growth,"S. cerevisiae deletion strains, locus YOR329C, strain SCD5, stronger effect = lower value",0.984
same,normalized growth,"S. cerevisiae deletion strains, locus YPL031C, strain PHO85, stronger effect = lower value",0.971
same,normalized growth,"S. cerevisiae deletion strains, locus YPL153C, strain RAD53, stronger effect = lower value",0.981
same,normalized growth,"S. cerevisiae deletion strains, locus YPL204W, strain HRR25, stronger effect = lower value",0.947
same,normalized growth,"S. cerevisiae deletion strains, locus YPL209C, strain IPL1, stronger effect = lower value",0.987
same,normalized growth,"S. cerevisiae deletion strains, locus YPL256C, strain CLN2, stronger effect = lower value",0.827 (active)
same,normalized growth,"S. cerevisiae deletion strains, locus YPR025C, strain CCL1, stronger effect = lower value",0.993
same,normalized growth,"S. cerevisiae deletion strains, locus YPR106W, strain ISR1, stronger effect = lower value",0.985
same,normalized growth,"S. cerevisiae deletion strains, locus YPR111W, strain DBF20, stronger effect = lower value",0.973
same,normalized growth,"S. cerevisiae deletion strains, strain NNK1, stronger effect = lower value",0.984
same,normalized growth,"S. cerevisiae deletion strains, strain TSCII, stronger effect = lower value",0.993
COc1ccc(CCNc2ccc(C(F)(F)F)cc2N)cc1OC,normalized growth,[1],1
same,normalized growth,[2],0.998
same,normalized growth,[3],1
same,normalized growth,[4],0.974
same,normalized growth,"S. cerevisiae deletion strains, locus YDL134C, strain PPH21, stronger effect = lower value",1.02
same,normalized growth,[5],0.911
same,normalized growth,[6],1.02
same,normalized growth,[7],0.985
same,normalized growth,[8],0.903
same,normalized growth,[9],1.04
same,normalized growth,[10],0.996
same,normalized growth,[11],1.02
same,normalized growth,[12],0.988
same,normalized growth,[13],1.01
same,normalized growth,[14],0.961
same,normalized growth,[15],0.946
same,normalized growth,[16],0.972
same,normalized growth,[17],0.994
same,normalized growth,[18],0.918
same,normalized growth,[19],0.988
same,normalized growth,[20],0.966
same,normalized growth,[21],1.01
same,normalized growth,[22],0.974
same,normalized growth,[23],1.01
same,normalized growth,[24],0.893
same,normalized growth,[25],0.93
same,normalized growth,[26],0.842
same,normalized growth,[27],1.01
